Data as given in the OligoGym collection.
Also: reference of the scale not given here.

Each sequence was assayed against EAPP (assay: pooled miR-30 sensor sort-seq; sequence = guide strand). Conditions: shRNA.
TATATATCATCGTAGTACCTTG showed a sensor-assay potency score (higher = more potent) of -0.621. For TTTATATCTTAGAACCTCCTCT, the sensor-assay potency score (higher = more potent) was 0.652. TAATTCAGCTTCCATCTCCTTT showed a sensor-assay potency score (higher = more potent) of -0.368. In the case of TATATCTTAGAACCTCCTCTTT, the sensor-assay potency score (higher = more potent) is reported as -0.803. With TAGATGATTCACTTTCTCCGGT the sensor-assay potency score (higher = more potent) was 0.266.

What follows are sequences tested against EBNA1BP2 in the same assay as above. Conditions: shRNA.
Work on TCATCTTCTCTCTTGTTCGTTT yielded a sensor-assay potency score (higher = more potent) of -0.122. TATTTGACCCTTTCTTGCCAGG gave a sensor-assay potency score (higher = more potent) of -1.16. With TTCATCTTCTCTCTTGTTCGTT the sensor-assay potency score (higher = more potent) was 0.27. For TAGTCTGCAGCTTCTGTCGAAT, the sensor-assay potency score (higher = more potent) was -0.943. ATAGAAACTCATCTCTCGCTGG gave a sensor-assay potency score (higher = more potent) of 0.115. Work on TTTCTTAATAGCATTCATCATA yielded a sensor-assay potency score (higher = more potent) of -1.2. Work on TATACCGTCGTTTAGCACTGGG yielded a sensor-assay potency score (higher = more potent) of -0.643. In the case of ATCAACAGCTTTCTGGTCCTTG, the sensor-assay potency score (higher = more potent) is reported as -0.301. Sequence TTAGTCTGCAGCTTCTGTCGAA has a sensor-assay potency score (higher = more potent) of 0.0417. TAGAAACTCATCTCTCGCTGGA gave a sensor-assay potency score (higher = more potent) of 0.612. Work on TTCTGGATCAACAGCTTTCTGG yielded a sensor-assay potency score (higher = more potent) of -1.11. TACATCATCATAGCTCTCCCGA gave a sensor-assay potency score (higher = more potent) of -0.31.

What follows are sequences tested against EBP in the same assay as above. Conditions: shRNA.
Work on TTGTCCAGTCTTAGGTGCTGAG yielded a sensor-assay potency score (higher = more potent) of -1.23. TTTTGTGGCCTTGGCATCCAGC gave a sensor-assay potency score (higher = more potent) of -1.25. TTGGCATCCAGCGTGCTCTGGG showed a sensor-assay potency score (higher = more potent) of -0.0185. ACAAGCTGTAGAATGAAGCGGA gave a sensor-assay potency score (higher = more potent) of 0.326. TTGGTCTCCAAGCAGGTCTTCG was tested, and the sensor-assay potency score (higher = more potent) was -0.868. TTCGTAGTAGAGAACGAACCAG showed a sensor-assay potency score (higher = more potent) of -0.577. TCGTAGTAGAGAACGAACCAGC was tested, and the sensor-assay potency score (higher = more potent) was -1.05. With ATGGTTTCCATGCACACTGTGA the sensor-assay potency score (higher = more potent) was -0.951. In the case of ATTAGGTACAAAGTTGTCCAGT, the sensor-assay potency score (higher = more potent) is reported as -0.389. TTCTCTTGTATCTGTGTTCTAA was tested, and the sensor-assay potency score (higher = more potent) was -0.119. For TAAAACCAGAAGTAGAGAGGGT, the sensor-assay potency score (higher = more potent) was 0.087. With ATGAAGACAAAGTAAAACCAGA the sensor-assay potency score (higher = more potent) was -0.723.

These sequences were tested against ECH1 in the same assay as above. Conditions: shRNA.
With AAGCACTCTACCATCTCTCTCC the sensor-assay potency score (higher = more potent) was -0.152. In the case of TTGACCAGGCTCTGGTTCCCGA, the sensor-assay potency score (higher = more potent) is reported as -0.944. In the case of TCTTTGTCTGGGAACACCCGGC, the sensor-assay potency score (higher = more potent) is reported as -0.283. AAGGCTAATACTGAGTCCCGGG showed a sensor-assay potency score (higher = more potent) of 0.193. For TCTTGTTGAAGCACTCTACCAT, the sensor-assay potency score (higher = more potent) was 0.331. TTTGTCTGGGAACACCCGGCTG was tested, and the sensor-assay potency score (higher = more potent) was -1.1. TATCGAGTGATGATGTCACGGA was tested, and the sensor-assay potency score (higher = more potent) was -0.0973. TTGAAGGTCTCCTGGTATCGAG gave a sensor-assay potency score (higher = more potent) of -0.974. TGAACATTTTTCCTGCACCAGA was tested, and the sensor-assay potency score (higher = more potent) was -1.08. With TTGTCTGGGAACACCCGGCTGA the sensor-assay potency score (higher = more potent) was 0.142. For TCGAGTGATGATGTCACGGAGG, the sensor-assay potency score (higher = more potent) was -1.15.
